Measurements as given in the supplement of paper PMC11732987, “Enantioselective OTUD7B fragment discovery through chemoproteomics screening and high-throughput optimisation” (Communications Chemistry, 2025).

How the values were obtained:
Assay in all cases: log2 ratio of Biotin-Ahx-Ub-VS probe labelling (fragment/DMSO); higher = less target engagement (more negative = stronger competition), active = hit call of the paper (q ≤ 0.05, log2 ratio ≤ -1)
Conditions in all cases: compound concentration: 200 uM; treatment time: 3 h
USP19 = target: T1, USP19 (UniProt O94966)
T1 sequence (whole entry): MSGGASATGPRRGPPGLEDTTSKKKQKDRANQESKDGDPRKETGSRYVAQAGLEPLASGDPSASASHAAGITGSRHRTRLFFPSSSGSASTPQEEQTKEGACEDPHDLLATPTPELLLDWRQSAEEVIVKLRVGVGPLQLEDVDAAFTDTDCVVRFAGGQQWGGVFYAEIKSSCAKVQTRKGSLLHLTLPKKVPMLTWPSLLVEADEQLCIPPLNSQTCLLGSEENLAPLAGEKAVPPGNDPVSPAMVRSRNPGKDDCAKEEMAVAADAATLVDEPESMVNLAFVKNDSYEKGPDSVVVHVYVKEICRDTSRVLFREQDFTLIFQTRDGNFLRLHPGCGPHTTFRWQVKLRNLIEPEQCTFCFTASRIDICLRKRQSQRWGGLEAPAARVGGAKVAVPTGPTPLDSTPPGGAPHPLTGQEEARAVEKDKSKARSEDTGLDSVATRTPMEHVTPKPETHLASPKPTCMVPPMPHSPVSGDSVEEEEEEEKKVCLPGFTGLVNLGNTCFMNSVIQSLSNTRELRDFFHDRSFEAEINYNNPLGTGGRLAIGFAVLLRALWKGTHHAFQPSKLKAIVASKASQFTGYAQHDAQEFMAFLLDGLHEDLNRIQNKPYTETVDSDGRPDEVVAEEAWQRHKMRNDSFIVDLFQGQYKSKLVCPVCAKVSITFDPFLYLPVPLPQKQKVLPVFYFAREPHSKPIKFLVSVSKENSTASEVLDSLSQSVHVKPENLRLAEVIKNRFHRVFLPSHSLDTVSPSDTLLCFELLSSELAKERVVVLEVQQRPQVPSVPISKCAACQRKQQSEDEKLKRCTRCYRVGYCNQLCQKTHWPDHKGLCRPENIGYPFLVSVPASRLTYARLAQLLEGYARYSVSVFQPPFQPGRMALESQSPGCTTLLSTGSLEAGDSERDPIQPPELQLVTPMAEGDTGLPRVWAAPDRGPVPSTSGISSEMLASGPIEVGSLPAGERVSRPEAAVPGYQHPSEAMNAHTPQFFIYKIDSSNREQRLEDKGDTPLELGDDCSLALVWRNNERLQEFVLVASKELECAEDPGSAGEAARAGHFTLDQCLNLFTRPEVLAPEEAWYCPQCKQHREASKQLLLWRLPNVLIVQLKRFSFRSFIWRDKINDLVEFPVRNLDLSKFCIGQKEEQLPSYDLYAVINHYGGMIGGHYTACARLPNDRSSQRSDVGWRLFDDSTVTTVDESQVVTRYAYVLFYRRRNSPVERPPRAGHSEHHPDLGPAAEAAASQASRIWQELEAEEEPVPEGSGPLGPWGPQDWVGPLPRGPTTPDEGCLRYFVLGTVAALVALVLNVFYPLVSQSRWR
Method in brief: (§1)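 HEK293T lysate (495 µg per sample, in Tris/CHAPS/IGEPAL buffer with protease inhibitors) was treated in triplicate with fragment at 200 µM or with DMSO for 3 h. It was then treated with Biotin-Ahx-Ub-VS (0.5 µM final) for 1 h. Labelled DUBs were NeutrAvidin-enriched, digested with LysC and trypsin, and run by diaPASEF LC-MS/MS. Spectronaut label-free quantities were global-median-normalised. Values are average log2 ratios fragment/DMSO by unpaired t-test, using proteins with ≥2 unique peptides.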

USP24 = USP24 (UniProt Q9UPU5)
Chain of USP24 (Q9UPU5 whole entry): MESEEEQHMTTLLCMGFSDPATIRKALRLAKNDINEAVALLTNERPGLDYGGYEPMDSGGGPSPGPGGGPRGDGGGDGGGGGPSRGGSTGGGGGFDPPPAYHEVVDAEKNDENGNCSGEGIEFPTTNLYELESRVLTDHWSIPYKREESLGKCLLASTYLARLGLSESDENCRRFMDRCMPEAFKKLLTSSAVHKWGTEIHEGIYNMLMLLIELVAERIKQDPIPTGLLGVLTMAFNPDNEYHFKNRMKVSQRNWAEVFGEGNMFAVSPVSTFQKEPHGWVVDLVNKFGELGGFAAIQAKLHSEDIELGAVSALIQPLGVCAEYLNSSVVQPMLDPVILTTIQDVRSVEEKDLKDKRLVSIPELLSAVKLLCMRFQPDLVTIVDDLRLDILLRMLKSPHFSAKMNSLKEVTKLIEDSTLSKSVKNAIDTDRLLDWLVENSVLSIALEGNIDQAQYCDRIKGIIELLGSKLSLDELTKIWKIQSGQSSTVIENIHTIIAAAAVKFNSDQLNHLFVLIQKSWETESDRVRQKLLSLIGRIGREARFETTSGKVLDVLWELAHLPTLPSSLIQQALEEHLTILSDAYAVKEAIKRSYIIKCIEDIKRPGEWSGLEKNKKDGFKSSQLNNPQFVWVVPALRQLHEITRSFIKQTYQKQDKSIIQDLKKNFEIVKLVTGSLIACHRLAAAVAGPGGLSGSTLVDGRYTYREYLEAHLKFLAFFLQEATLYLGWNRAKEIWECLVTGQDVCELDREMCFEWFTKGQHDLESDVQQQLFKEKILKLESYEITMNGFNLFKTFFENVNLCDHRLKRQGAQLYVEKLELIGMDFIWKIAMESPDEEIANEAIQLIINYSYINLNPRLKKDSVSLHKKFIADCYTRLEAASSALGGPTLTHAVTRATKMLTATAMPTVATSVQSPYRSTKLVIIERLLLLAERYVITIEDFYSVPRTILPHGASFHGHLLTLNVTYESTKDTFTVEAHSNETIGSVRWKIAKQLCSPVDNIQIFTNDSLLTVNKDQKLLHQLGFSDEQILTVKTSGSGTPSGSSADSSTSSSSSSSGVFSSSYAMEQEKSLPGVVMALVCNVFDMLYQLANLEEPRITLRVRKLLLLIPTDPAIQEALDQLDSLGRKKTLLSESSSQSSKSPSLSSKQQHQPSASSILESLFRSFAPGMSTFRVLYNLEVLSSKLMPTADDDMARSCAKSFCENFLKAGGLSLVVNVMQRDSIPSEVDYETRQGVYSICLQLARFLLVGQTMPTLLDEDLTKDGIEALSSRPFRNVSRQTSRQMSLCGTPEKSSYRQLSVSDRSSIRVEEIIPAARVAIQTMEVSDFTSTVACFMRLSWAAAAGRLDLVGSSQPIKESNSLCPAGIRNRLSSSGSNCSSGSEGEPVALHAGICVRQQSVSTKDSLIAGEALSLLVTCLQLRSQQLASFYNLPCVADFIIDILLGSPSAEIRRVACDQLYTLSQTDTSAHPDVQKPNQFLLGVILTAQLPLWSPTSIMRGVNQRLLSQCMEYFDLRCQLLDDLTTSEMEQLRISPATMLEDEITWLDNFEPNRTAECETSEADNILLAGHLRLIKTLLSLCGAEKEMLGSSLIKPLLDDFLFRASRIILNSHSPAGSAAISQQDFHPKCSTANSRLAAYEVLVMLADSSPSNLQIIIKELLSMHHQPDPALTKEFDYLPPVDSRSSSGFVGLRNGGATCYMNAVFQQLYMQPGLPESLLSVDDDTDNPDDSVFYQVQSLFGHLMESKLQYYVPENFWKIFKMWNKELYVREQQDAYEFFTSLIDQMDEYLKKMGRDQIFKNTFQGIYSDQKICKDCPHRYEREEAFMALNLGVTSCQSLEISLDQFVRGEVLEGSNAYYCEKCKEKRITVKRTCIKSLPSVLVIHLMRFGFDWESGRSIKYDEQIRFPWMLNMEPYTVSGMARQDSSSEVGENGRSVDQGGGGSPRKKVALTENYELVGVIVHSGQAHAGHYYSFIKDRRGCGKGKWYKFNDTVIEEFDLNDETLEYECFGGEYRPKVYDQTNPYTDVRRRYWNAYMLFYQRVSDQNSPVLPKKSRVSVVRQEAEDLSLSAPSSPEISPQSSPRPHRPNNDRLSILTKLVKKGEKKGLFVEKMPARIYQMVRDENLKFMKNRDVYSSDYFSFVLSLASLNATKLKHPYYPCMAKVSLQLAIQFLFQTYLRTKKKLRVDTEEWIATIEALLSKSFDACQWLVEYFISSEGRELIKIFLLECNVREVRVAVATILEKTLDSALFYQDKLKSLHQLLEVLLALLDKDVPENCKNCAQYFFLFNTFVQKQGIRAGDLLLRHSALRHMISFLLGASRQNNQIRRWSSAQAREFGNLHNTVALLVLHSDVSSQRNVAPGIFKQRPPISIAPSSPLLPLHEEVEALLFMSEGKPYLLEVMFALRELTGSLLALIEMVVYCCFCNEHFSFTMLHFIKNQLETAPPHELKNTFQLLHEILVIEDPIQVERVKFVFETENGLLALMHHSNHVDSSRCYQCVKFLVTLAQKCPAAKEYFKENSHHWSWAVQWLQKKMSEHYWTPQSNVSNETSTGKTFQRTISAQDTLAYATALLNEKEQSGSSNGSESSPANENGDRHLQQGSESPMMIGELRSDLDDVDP
Method in brief: as §1

USP25 = target: T2, USP25 (UniProt Q9UHP3)
T2 sequence (whole entry): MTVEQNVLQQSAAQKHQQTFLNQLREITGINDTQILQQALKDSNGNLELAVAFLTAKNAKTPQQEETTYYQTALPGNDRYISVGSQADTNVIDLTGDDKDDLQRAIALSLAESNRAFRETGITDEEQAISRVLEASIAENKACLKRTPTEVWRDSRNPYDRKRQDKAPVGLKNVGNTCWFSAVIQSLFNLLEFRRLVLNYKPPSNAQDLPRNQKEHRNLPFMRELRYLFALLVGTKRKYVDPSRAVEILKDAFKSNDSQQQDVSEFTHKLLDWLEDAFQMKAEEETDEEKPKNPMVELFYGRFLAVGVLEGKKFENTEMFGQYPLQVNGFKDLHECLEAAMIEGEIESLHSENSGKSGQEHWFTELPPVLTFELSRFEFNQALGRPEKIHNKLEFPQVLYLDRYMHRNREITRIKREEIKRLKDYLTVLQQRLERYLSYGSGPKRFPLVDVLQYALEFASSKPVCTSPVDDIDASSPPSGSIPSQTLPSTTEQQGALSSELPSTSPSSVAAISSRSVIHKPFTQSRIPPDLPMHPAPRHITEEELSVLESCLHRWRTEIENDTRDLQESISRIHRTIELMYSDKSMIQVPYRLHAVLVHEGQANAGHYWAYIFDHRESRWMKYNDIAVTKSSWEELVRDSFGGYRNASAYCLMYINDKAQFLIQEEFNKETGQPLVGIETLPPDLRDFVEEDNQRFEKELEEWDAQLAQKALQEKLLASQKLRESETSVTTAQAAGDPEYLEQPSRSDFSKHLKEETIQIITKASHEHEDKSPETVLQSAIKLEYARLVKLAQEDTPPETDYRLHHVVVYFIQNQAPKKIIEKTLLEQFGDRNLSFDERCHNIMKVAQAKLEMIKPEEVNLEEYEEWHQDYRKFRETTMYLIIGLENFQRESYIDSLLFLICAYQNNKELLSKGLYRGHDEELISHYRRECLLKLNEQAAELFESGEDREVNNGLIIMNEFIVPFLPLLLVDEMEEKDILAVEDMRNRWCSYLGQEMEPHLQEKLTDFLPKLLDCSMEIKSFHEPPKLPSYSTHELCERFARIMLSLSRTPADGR
Method in brief: as §1

USP28 = target: T3, USP28 (UniProt Q96RU2)
T3 sequence (whole entry): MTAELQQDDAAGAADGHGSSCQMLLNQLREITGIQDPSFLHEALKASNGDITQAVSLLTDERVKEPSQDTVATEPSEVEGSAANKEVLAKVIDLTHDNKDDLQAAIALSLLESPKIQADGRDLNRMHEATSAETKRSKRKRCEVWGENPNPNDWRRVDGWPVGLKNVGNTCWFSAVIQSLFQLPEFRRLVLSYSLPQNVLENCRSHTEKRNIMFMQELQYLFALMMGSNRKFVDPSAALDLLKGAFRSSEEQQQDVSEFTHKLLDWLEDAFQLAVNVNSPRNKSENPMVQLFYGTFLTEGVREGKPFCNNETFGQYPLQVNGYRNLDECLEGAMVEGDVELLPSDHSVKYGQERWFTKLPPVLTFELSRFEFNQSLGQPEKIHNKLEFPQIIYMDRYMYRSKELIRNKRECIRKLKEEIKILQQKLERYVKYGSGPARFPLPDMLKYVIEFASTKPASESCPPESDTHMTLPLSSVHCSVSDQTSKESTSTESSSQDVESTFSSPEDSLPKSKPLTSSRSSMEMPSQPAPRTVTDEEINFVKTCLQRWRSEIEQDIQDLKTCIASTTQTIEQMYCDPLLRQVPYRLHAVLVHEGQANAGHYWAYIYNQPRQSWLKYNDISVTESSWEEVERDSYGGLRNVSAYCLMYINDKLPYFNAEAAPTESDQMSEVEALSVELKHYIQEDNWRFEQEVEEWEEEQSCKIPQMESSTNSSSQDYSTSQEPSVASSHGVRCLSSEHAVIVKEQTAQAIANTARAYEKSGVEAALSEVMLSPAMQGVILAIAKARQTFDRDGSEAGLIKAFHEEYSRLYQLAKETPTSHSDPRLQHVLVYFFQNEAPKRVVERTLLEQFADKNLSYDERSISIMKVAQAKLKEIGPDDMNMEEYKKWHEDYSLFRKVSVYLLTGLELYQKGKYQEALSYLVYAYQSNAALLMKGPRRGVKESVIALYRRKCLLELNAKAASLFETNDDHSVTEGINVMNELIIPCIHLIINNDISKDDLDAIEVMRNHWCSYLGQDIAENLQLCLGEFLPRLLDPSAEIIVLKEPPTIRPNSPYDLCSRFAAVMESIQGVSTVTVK
Method in brief: as §1

Measured: log2 ratio of Biotin-Ahx-Ub-VS probe labelling

Cl.Cn1ncc2c1CC(NC(=O)CCl)CC2 (centres undefined)
inactive: USP19 0.0381 | USP24 0.0406 | USP25 -0.321 | USP28 -0.758
